Pf Dd2 inh = Plasmodium falciparum Dd2 growth inhibition; P. falciparum Dd2 growth, SYBR Green, 72 h; Potency, µM (series often up to 28.9 µM), without a hit: at the top dose activity, negative = inhibition, actives largely listed as inhibitors; hit rate 4.3% among 120,000; active means well fitted inhibition curve with a large enough effect;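 further: plate controls were DMSO vehicle for no effect and reference drug for full effect; nearly all actives have a fitted effect of over 65% in size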
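Readout: SYBR Green fluorescence, 485 nm excitation, 535 nm emission, after ~16 h lysis at 37C. Before that, Dd2-infected red cells (2.5% hematocrit) grew 72 h with compound, 29 uM top final concentration.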
An asterisk follows results filed as active; i = inactive; [ ] = remark or other dose. Only a selection was taken, and hits are over-represented in it overall. Potency means the concentration at half of the fitted maximal effect.

SMILES | Pf Dd2 inh
COc1ccc(-c2cn3cccnc3n2)cc1NC(=O)c1cc(C)cc(C)c1 | 13µM*
Cc1ccc(NC(=O)Cn2cc(S(=O)(=O)c3ccc(F)cc3)c(=O)c3cc4c(cc32)OCO4)cc1 | -10%
Cc1nn(-c2ccc(C(C)(C)C)cc2)c(C)c1[C@@H]1C=C[C@@H](NC(=O)c2cccs2)C1 | -7%[44.1 µM]
COc1cccc(CN2CCCn3nc(C)c(-c4cnccc4C)c32)c1 | -9%[44.1 µM]
CC1=C[C@@H](CNS(=O)(=O)c2ccc(C)cc2)[C@H](C(C)C)C[C@H]1CC(=O)N(C)Cc1cccnc1 | 13µM*
CCOc1ccc(NC(=O)c2c(NC(=O)c3ccncc3)sc3c2CCC(C(C)(C)C)C3)cc1 (centres undefined) | i
Cc1cc(C(=O)N2CC(F)(F)C[C@H]2c2nnc(C3CC3)o2)c(C)o1 | -3%
COc1ncc(-c2nc(-c3c(C)noc3C)cc3c2cc(C)n3CCN(C)C)cn1 | 14µM*
O=C(C1CCC1)N1CCCc2cc(S(=O)(=O)Nc3ccc(F)cc3)ccc21 | 13%
CC1(C)CN(C(=O)c2ccc(CSc3ccccn3)cc2)CC1(C)O (centres undefined) | -4%
Cc1cc(Cl)ccc1OCCN1CCN(CC2(O)CCCNC2)CC1 (centres undefined) | 8.9µM*
CCN1CCC2(CCC1=O)CN(Cc1nc(COC)no1)CCN2C (centres undefined) | -15%
COc1cccc(NC(=O)CSc2nc(=O)n(Cc3cccnc3)c3c2CCC3)c1 | 12%
COc1cc(Cl)cc(CN2CCC3(CCOCC3)CC2)c1OC | -22%
COC(=O)c1cc(-c2ccc(Cl)cc2)c2c(=O)[nH]c(=O)n(C)c2n1 | 42%
Cn1nc(-c2ccc3ccccc3c2)cc1[C@H]1CN2CC[C@H]1C[C@@H]2CNC(=O)N1CCOCC1 | i
COC(=O)[C@@H]1Cc2ncn(Cc3ccc(Cl)cc3)c2CN1C(=O)c1ccco1 | i
CCOCCCNc1nc2cc(OC)c(OC)cc2c2nc(-c3ccccc3)nn12 | 0.28µM*
CNC(=O)CSc1cn(CC(=O)N2CCCCCC2)c2ccccc12 | -24%
Cc1ccc(C2=NC3(CCN(C(=O)c4cccc(C#N)c4)CC3)ON2)cc1 | -14%
COc1cccc(NS(=O)(=O)c2ccc3[nH]cc(C(=O)N(C)Cc4ccco4)c(=O)c3c2)c1 | 2%
Cc1nn(C(=O)c2ccccc2)c(C)c1Sc1ccc(Cl)cc1 | 11µM*
Cc1cccc(NC(=O)CSc2ccc(-c3sc(-c4ccccc4)nc3C)nn2)c1C | i
CC1(c2nc(C3CCOCC3)nn2CC2COCCO2)CC1 (centres undefined) | 11%
COc1ccccc1-c1nc(C(=O)NC2CC2)n2ccccc12 | i
SMILES | Pf Dd2 inh
O=S(=O)(c1ccc(Cl)cc1)c1nc(-c2ccccc2Br)oc1NCc1ccccc1 | 10µM*
O=C(NCCOc1ccccc1)c1ccc2c(c1)OCCN(CCC(F)(F)F)C2 | -13%[44.1 µM]
COc1ccc(-c2cn3c(n2)sc2cc(C(=O)NC4CCCCC4)ccc23)cc1 | 17%
COc1cccc(-n2c(SCC(=O)N3CCCCC3)nc3c([nH]c4ccccc43)c2=O)c1 | -3%
CCC(C(=O)Nc1ccc(C(C)C)cc1)n1nc(C)n2c(cc3cc(C)ccc32)c1=O (centres undefined) | -21%
Cc1ccc(C)c(N2CCN(CCCNC(=O)c3cnn(-c4ccc(F)cc4)c3C3CCN(C(=O)OC(C)(C)C)CC3)CC2)c1 | 1.3µM*
Cc1ccc(OCC(=O)Nc2ccc(S(=O)(=O)Nc3cc(C)on3)cc2)c(Br)c1 | 40%
Cc1noc(-c2ccc(C(C)(C)C)cc2)c1C(=O)NCc1ccc(F)cc1F | -7%
O=C1c2[nH]nc(-c3ccccc3O)c2C(c2ccc(F)cc2)N1CCO (centres undefined) | -9%
CCC1CN(C(=O)N2CCC(C(=O)N3CCN(c4ccccc4)CC3)CC2)c2ccccc2O1 (centres undefined) | -16%
O=C(CN1CCCN(Cc2ccc(F)cc2)S1(=O)=O)NCc1ccccc1Cl | i
CCc1nc2c(c(-c3ccc(Cl)cc3)n1)CN(C(=O)COC)CC2 | 2%
COCc1nnc2n1CCC(NC(=O)COc1ccc(Cl)cc1)CC2 (centres undefined) | 9%
COc1ccc(CNC(=O)[C@@H](C)C2CC[C@@]3(C)CC[C@H](NC(=O)COc4ccccc4)[C@@H](C)[C@@H]3[C@H]2O)cc1 (some centres undefined) | i
O=C(O)c1ccc2c(c1)CC(=O)N2Cc1ccc(F)cc1 | i
COc1ccc(-c2cc(C(=O)NCC(C)C)c3c(C4CCCN4)nn(C)c3n2)cc1 (centres undefined) | 4µM*
CCOc1ccc(Cl)cc1CN(C)c1cc(C2CC(O)C2)nc(N)n1 (centres undefined) | 11µM*
CCCC1c2nccn2CCCN1C(=O)c1c(C)noc1C (centres undefined) | -26%
O=C(NCCn1ccn2nc(-c3ccc(F)cc3)cc2c1=O)c1ccsc1 | i
COc1ccc(C2=NN(CC(=O)NCc3ccccc3Cl)C(=O)CC2)cc1 | 6%
COc1ccc(-c2noc(CN3CCN(c4ccccc4OC)CC3)n2)cc1OC | 11%
COc1cccc(C(=O)Nc2ccccc2-c2nnc(-c3cc(OC)ccc3Br)o2)c1 | 16%
Cc1ccc(CNC(=O)C2CCN(c3nc4ccc(C)cc4[nH]3)CC2)cc1 | 12%
Cc1n[nH]c(C)c1C(N)C(=O)N1CCN(Cc2ccccc2C#N)CC1 (centres undefined) | 10%
COc1cccc(NS(=O)(=O)c2ccc3c(c2)CCCN3C(=O)C2CCC2)c1 | -23%
SMILES | Pf Dd2 inh
COc1cc(C(=O)Nc2nc3c(s2)C[C@]2(C)CC[C@@H]4[C@H](OC(=O)[C@H]4C)[C@H]2[C@@H]3C)cc(OC)c1OC | -25%
O=C(NCc1cccc(-c2ccccc2)c1)C1CC(=O)N(C2CC2)C1 (centres undefined) | -1%
O=C(NCCc1ccc(Cl)cc1)c1cc(-c2ccc(Cl)cc2Cl)c2cccn2n1 | 8%
COc1ccccc1N1CCN(c2csc3ccccc3c2=O)CC1 | -10%
O=C(NCCCN1CCOCC1)c1ccc2c(c1)N(Cc1ccccc1)C(=O)c1ccccc1S2 | i
COc1ccc(NC(=O)Cn2nc3n(c2=O)CCCCC3)c(OC)c1 | 58%
COC(=O)c1ccc2nc(C[C@@H]3C[C@@H](C(C)C)[C@H](CNCc4ccccc4O)C=C3C)[nH]c2c1 | -12%
COC(=O)c1c(NC(=O)c2ccc(C(C)(C)C)cc2)sc2c1CCC(C)C2 (centres undefined) | 30%
CC(C)Oc1ccccc1CN1CCC([C@@H]2CNC[C@H]2CO)CC1 | -1%
O=C1CCCN1CCCN1C(=O)[C@H]2CN(Cc3cccs3)C[C@H]2C1=O | 35%
CC(C)(C)OC(=O)N1CCC(c2c(C(=O)NCCc3ccsc3)cnn2-c2ccccc2Cl)CC1 | -6%
COc1ccc(CN2Cc3[nH]nc(-c4ccccc4)c3CC2=O)cc1 | -17%[44.1 µM]
O=C(c1ccc(C2CCCNC2)cc1)N1CCC(Oc2cccc(F)c2)CC1 (centres undefined) | 13µM*
COc1ccc(C(=O)NC2CCc3nn(CC4CC4)c(=O)n3CC2)c(C)c1 (centres undefined) | 26%
COc1ccc(CNc2nc(SCc3ccccc3Cl)nc3ccccc23)cc1 | i
Cc1nc(CC(=O)NC(C)c2cnn(-c3ccccc3)c2C)cs1 (centres undefined) | -2%
CC(=O)NC1(C)CCCN(Cc2cccc(-c3ccccc3)c2)C1 (centres undefined) | 8.9µM*

High-throughput results deposited in PubChem BioAssay by National Center for Advancing Translational Sciences (NCATS).
